Results as given in PubChem BioAssay (EPA / NIEHS).
Calls of active or inactive are those of the source. How the source made its calls: active means hit-call score of the fitted dose curve at least 0.9, where 1 is the maximum; inactive means score below 0.9.

Tests used:
[1] = read-out: Human Leukocyte Antigen - DR isotype (HLADR), HLA-DRA (gene 3122); test: BSK_3C_HLADR: BioMAP Diversity Plus: 3C Assay for Human Leukocyte Antigen - DR isotype (HLADR) Biomarker Activity (AID 2283019); details: primary human endothelial cells (HUVEC); actives raise or lower the signal
In short: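 Endothelial cells from human umbilical vein are treated with test chemical; after 24 h, HLA-DR levels are measured by ELISA. Data are fitted in both directions using DMSO as the baseline.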

[2] = BSK_3C_Vis: BioMAP Diversity Plus: 3C Assay for Morphology Visualization (AID 2283025); details: primary human endothelial cells (HUVEC);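 further: fitted both ways so gain or loss versus DMSO counts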
In short: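 Human umbilical vein endothelial cells in the 3C system were imaged by light microscopy 24 h after chemical dosing to record cell morphology. Activity was fitted bidirectionally against DMSO as negative control and baseline; the endpoint serves as a background control.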

[3] = read-out: Transforming growth factor beta 1 (TGFb1), TGFB1 (gene 7040); test: BSK_BE3C_TGFb1: BioMAP Diversity Plus: BE3C Assay for Transforming growth factor beta 1 (TGFb1) Biomarker Activity (AID 2283036); details: primary human bronchial epithelial cells; actives raise or lower the signal
In short: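 Human primary bronchial epithelial cells (BE3C system) were dosed with chemical and TGF-b1 levels measured by ELISA at 24 h. Activity was fitted bidirectionally relative to DMSO negative control as baseline.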

[4] = read-out: Interleukin-8 (IL8), CXCL8 (gene 3576); test: BSK_CASM3C_IL8: BioMAP Diversity Plus: CASM3C Assay for Interleukin-8 (IL8) Biomarker Activity (AID 2283042); details: primary human coronary artery smooth muscle cells; actives raise or lower the signal;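 further: IL-8 protein level quantified by ELISA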
[5] = read-out: Human Leukocyte Antigen - DR isotype (HLADR), HLA-DRA (gene 3122); test: BSK_CASM3C_HLADR: BioMAP Diversity Plus: CASM3C Assay for Human Leukocyte Antigen - DR isotype (HLADR) Biomarker Activity (AID 2283043); details: primary human coronary artery smooth muscle cells; actives raise or lower the signal;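 further: cell-surface HLA-DR protein level quantified by ELISA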
[6] = read-out: Monokine induced gamma interferon (MIG), CXCL9 (gene 4283); test: BSK_CASM3C_MIG: BioMAP Diversity Plus: CASM3C Assay for Monokine induced gamma interferon (MIG) Biomarker Activity (AID 2283048); details: primary human coronary artery smooth muscle cells; actives raise or lower the signal;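 further: MIG protein level measured by ELISA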
[7] = read-out: Urokinase-type plasminogen activator receptor (uPAR), PLAUR (gene 5329); test: BSK_CASM3C_uPAR: BioMAP Diversity Plus: CASM3C Assay for Urokinase-type plasminogen activator receptor (uPAR) Biomarker Activity (AID 2283054); details: primary human coronary artery smooth muscle cells; actives raise or lower the signal;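 further: cell-surface uPAR protein level quantified by ELISA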
[8] = read-out: Intercellular Adhesion Molecule 1 (ICAM1), ICAM1 (gene 3383); test: BSK_KF3CT_ICAM1: BioMAP Diversity Plus: KF3CT Assay for Intercellular Adhesion Molecule 1 (ICAM1) Biomarker Activity (AID 2283067); details: primary human keratinocytes with fibroblasts; actives raise or lower the signal
In short: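 Dose the keratinocyte/fibroblast co-culture, wait 24 h, measure ICAM-1 by ELISA, then fit increases or decreases against DMSO. Cytotoxicity is checked in parallel cultures by SRB total-protein staining.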

[9] = read-out: Transforming growth factor beta 1 (TGFb1), TGFB1 (gene 7040); test: BSK_KF3CT_TGFb1: BioMAP Diversity Plus: KF3CT Assay for Transforming growth factor beta 1 (TGFb1) Biomarker Activity (AID 2283072); details: primary human keratinocytes with fibroblasts; actives raise or lower the signal
In short: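 Human keratinocyte plus foreskin fibroblast primary co-culture, dosed with chemical for 24 h. TGF-b1 quantified by ELISA. Activity fitted bidirectionally against DMSO negative control as baseline.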

CD40, CD40 (gene 958) = test: BSK_SAg_CD40: BioMAP Diversity Plus: SAg Assay for CD40 Biomarker Activity (AID 2283088); details: primary human HUVEC with PBMC; actives raise or lower the signal
In short: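 Fluorescence ELISA read-out of CD40 from umbilical vein endothelium plus peripheral blood mononuclear cells, sampled 24 h after dosing. Values come from bidirectional curve fitting with DMSO as baseline.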

[10] = read-out: Monokine induced gamma interferon (MIG), CXCL9 (gene 4283); test: BSK_SAg_MIG: BioMAP Diversity Plus: SAg Assay for Monokine induced gamma interferon (MIG) Biomarker Activity (AID 2283092); details: primary human HUVEC with PBMC; actives raise or lower the signal
In short: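 Values reflect bidirectional fitting of ELISA-measured MIG against DMSO vehicle, taken 24 h after dosing of a co-culture of human umbilical vein endothelial cells and peripheral blood mononuclear cells.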

[11] = BSK_SAg_Proliferation: Cell Proliferation Assessment in the BioMAP Diversity Plus: SAg Assay (AID 2283095); details: primary human HUVEC with PBMC;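 further: relative cell number as total protein by SRB absorbance in sub-confluent culture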
In short: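 Human umbilical vein endothelial cells co-cultured with peripheral blood mononuclear cells; total protein measured by sulforhodamine B staining (0.1% SRB after 10% TCA fixation), absorbance at 560 nm, at 96 h. Bidirectional fit against DMSO baseline.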

[12] = BSK_SAg_SRB: Viability Assessment in the BioMAP Diversity Plus: SAg Assay (AID 2283096); details: primary human HUVEC with PBMC;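 further: cells read one day after compound addition; hits may be either gain or loss of signal compared with DMSO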
In short: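 Human umbilical vein endothelial cells co-cultured with PBMC, read 24 h after compound dosing. Total protein measured by sulforhodamine B staining (0.1% SRB after 10% TCA fixation, absorbance 560 nm); bidirectional fit versus DMSO baseline.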

[13] = BSK_BT_PBMCCytotoxicity: PBMC Cytotoxicity Assessment in the BioMAP Diversity Plus: BT Assay (AID 2284225); details: primary human B cells with PBMC;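 further: PBMC viability measured by Alamar Blue dye reduction fluorescence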
In short: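 75,000 cells/well; cpd 1 h → SEB + TSST-1 (20 ng/mL final each) → 90 h → Alamar Blue 6 h → fluor. 546/580 nm. DMSO = neg. control/baseline.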

[14] = read-out: Secreted IgG (sIgG), gene 3500; test: BSK_BT_sIgG: BioMAP Diversity Plus: BT Assay for Secreted IgG (sIgG) Biomarker Activity (AID 2284226); details: primary human B cells with PBMC
In short: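 B cells co-cultured with PBMC were dosed with chemical and secreted IgG quantified by ELISA at 24 h. Activity was fitted in the positive direction relative to DMSO as negative control and baseline.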

[15] = BSK_BT_Bcell_Proliferation: Viability Assessment in the BioMAP Diversity Plus: BT Assay for B cell Proliferation (AID 2284227); details: primary human B cells with PBMC
In short: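 Using a human primary B cell–PBMC co-culture, the assay measures total protein by sulforhodamine B absorbance as a gauge of proliferation after 72 h. Analysis followed the positive fitting direction with DMSO as baseline.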

[16] = read-out: Interleukin 17A (IL17A), IL17A (gene 3605); test: BSK_BT_xIL17A: BioMAP Diversity Plus: BT Assay for Interleukin 17A (IL17A) Biomarker Activity (AID 2284229); details: primary human B cells with PBMC
In short: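 Chemicals were added to a human B cell and PBMC co-culture. After 24 h, secreted IL-17A was measured with Luminex xMAP. Curves were fitted in the positive direction, with DMSO wells as baseline.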

[17] = read-out: Collagen III, COL3A1 (gene 1281); test: BSK_MyoF_CollagenIII: BioMAP Diversity Plus: MyoF Assay for Collagen III Biomarker Activity (AID 2284239); details: primary human lung fibroblasts
In short: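 Compounds are added to primary human lung fibroblasts and left for 24 hours. Collagen III is then quantified by ELISA. Analysis takes DMSO as baseline and fits increases in signal.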

[18] = read-out: Interleukin 2 (IL2), IL2 (gene 3558); test: BSK_BT_xIL2: BioMAP Diversity Plus: BT Assay for Interleukin 2 (IL2) Biomarker Activity (AID 2284245); details: primary human B cells with PBMC
In short: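 Human B cells co-cultured with PBMC, exposed to test chemical for 24 h. Secreted IL-2 quantified by Luminex xMAP bead immunoassay; activity fitted in the positive direction relative to DMSO vehicle baseline.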

[19] = read-out: Matrix Metallopeptidase 1 (MMP1), MMP1 (gene 4312); test: BSK_MyoF_MMP1: BioMAP Diversity Plus: MyoF Assay for Matrix Metallopeptidase 1 (MMP1) Biomarker Activity (AID 2284268); details: primary human lung fibroblasts
In short: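 MMP1 measured by ELISA 24 h after dosing primary human lung fibroblasts; cytotoxicity checked in parallel cultures by sulforhodamine B total-protein staining read at 560 nm.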

Measured: AC50

O=C1C(Cl)=C(Cl)C(=O)C(Cl)=C1Cl
active: [1] 6.64 µM | [2] 4.54 µM | [5] 14.4 µM | [6] 29.1 µM | [7] 20 µM | [8] 20 µM | [9] 20 µM | CD40, CD40 (gene 958) 25.3 µM | [10] 36.2 µM | [11] 7.77 µM | [12] 30.9 µM | [13] 26.4 µM | [14] 32.6 µM | [15] 26 µM | [16] 20 µM | [17] 14.4 µM | [18] 29.3 µM
inactive: [3] | [4] | [19]

CCCCCCCCCCCC#N
active: [1] 28.6 µM | [2] 40.2 µM | CD40, CD40 (gene 958) 27.7 µM | [17] 29.6 µM | [19] 33.7 µM
not listed: [11]
inactive: all other assays above

CCCOC(=O)c1ccccc1C(=O)OCCC
active: [1] 7.06 µM | [7] 5.19 µM | [14] 20 µM
inactive: all other assays above

COCC(=O)N(c1c(C)cccc1C)N1CCOC1=O
inactive: all assays above
